Data as given in PubChem BioAssay AID1224921 (Broad Institute, 2016).
Among all 1,400 compounds or so, about 350 (25%) were called active. Roughly 2% stayed inconclusive and do not appear here. How the calls were made is not given here. Not all results are given here. Measured potencies and affinities stand elsewhere.

Assay: C. difficile growth inhibition, confirmation, 4-point retest (AID 1224921);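 further: plate controls were DMSO wells for no effect and levofloxacin 16 µg/mL wells for full effect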
Conditions: Clostridioides difficile clinical isolate growth, OD600, 24 h, active compounds read low; at 30 µM unless noted

Max activity, inactive:
CCCNC(=O)Nc1ccc2c(c1)C(=O)N(C)C[C@H](OC)[C@H](C)CN(C)[C@@H](C)CO2 -3.68% [at 0.5 µM], C[C@@H]1CN([C@H](C)CO)C(=O)c2c(c3ccccc3n2C)-c2ccccc2CO[C@@H]1CN(C)C(=O)N[C@H](C)c1ccccc1 9.23% [at 35 µM], CCCNC(=O)Nc1ccc2c(c1)C(=O)N(C)C[C@@H](OC)[C@@H](C)CN(CC1CCCC1)[C@@H](C)CO2 -4.03% [at 1.95 µM], O=C(C[C@@H]1CC[C@@H]2[C@H](COC[C@H](O)CN2CC2CCCCC2)O1)NCc1ccc(Cl)cc1 22.4% [at 8 µM], CO[C@H]1CN(C)C(=O)c2ccc(NC(=O)c3ccc(F)cc3)cc2OC[C@H](C)N(C(=O)CN(C)C)C[C@H]1C -10.1%, O=C(C[C@H]1C[C@H]2c3cc(NC(=O)CC4CC4)ccc3O[C@H]2[C@@H](CO)O1)NCc1cccc(F)c1 -3.04% [at 1.95 µM], Cc1ccc(-c2ccc3c(c2)O[C@H](CN(C)Cc2ccncc2)[C@H](C)CN([C@H](C)CO)S3(=O)=O)cc1 34.8%, C[C@H](CO)N1C[C@H](C)[C@H](CN(C)Cc2cccc(C(=O)O)c2)OCc2ccccc2-c2c(n(C)c3ccccc23)C1=O -7.45% [at 0.5 µM], CC1=CC2(CO)C(=O)[C@]3(CO3)[C@H]1[C@H]1[C@]2(C)C=C(CO)C(=O)[C@]12CO2 15.6%, Cc1ccc(F)cc1S(=O)(=O)N[C@@H]1CCN(Cc2ccc(OC(C)C)cc2)C1 34.7% [at 8 µM], C[C@@H]1CN([C@H](C)CO)C(=O)c2c(c3ccccc3n2C)-c2ccccc2CO[C@H]1CN(C)C(=O)c1ccncc1 18.8%, COc1ccccc1-c1ccc2c(c1)O[C@H](CN(C)C(=O)c1ccccc1)[C@H](C)CN([C@@H](C)CO)S2(=O)=O 42.3%, C[C@H](CO)N1C[C@H](C)[C@@H](CN(C)S(=O)(=O)c2ccsc2)OCc2ccccc2-c2ccccc2C1=O 26.8%, CO[C@@H]1CN(C)C(=O)c2ccc(NS(=O)(=O)CC(F)(F)F)cc2OC[C@@H](C)N(C(=O)NC(C)C)C[C@H]1C 14.6%, Cc1noc(C)c1NC(=O)N(C)C[C@@H]1Oc2ccc(NC(=O)CCCCCC(=O)Nc3ccccc3N)cc2C(=O)N([C@@H](C)CO)C[C@@H]1C -8.05% [at 1.8 µM], CO[C@H]1CN(C)C(=O)c2cc(NC(=O)NC3CCCCC3)ccc2OC[C@@H](C)N(CCc2ccccc2)C[C@H]1C 25.3%, CC(C)CC#Cc1ccc2c(c1)O[C@H](CN(C)Cc1ccncc1)[C@@H](C)CN([C@H](C)CO)S2(=O)=O 17.5%, C[C@@H]1CN([C@@H](C)CO)C(=O)c2cc(/C=C/c3ccccc3)cnc2O[C@H]1CN(C)C(=O)CN(C)C 18%, COCC#Cc1ccc2c(c1)O[C@@H](CN(C)Cc1ccncc1)[C@@H](C)CN([C@H](C)CO)S2(=O)=O 17.6%, O=C(NCCc1ccccc1)[C@H]1[C@H](CO)[C@H]2Cn3c(cccc3=O)[C@@H]1N2C(=O)C1CC1 -7.04%, C[C@H](CO)N1C[C@H](C)[C@@H](CN(C)Cc2cccnc2)Oc2cc(C#CC3CC3)ccc2S1(=O)=O 21.4%, CCCN1C[C@@H](C)[C@H](OC)CN(C)C(=O)c2cc(NC(=O)c3ccc4c(c3)OCO4)ccc2OC[C@H]1C 14.6% [at 35 µM], C[C@@H]1CN([C@H](C)CO)C(=O)c2ccccc2-c2ccccc2CO[C@H]1CN(C)C(=O)CCN(C)C -7.05% [at 0.5 µM], COc1ccc(CN(C)C[C@H]2Oc3ccc(NC(=O)Nc4ccc(C(F)(F)F)cc4)cc3C(=O)N([C@@H](C)CO)C[C@H]2C)cc1 -5.09% [at 0.5 µM], CO[C@@H]1CN(C)C(=O)c2ccc(NS(=O)(=O)c3ccccc3C)cc2OC[C@H](C)N(S(C)(=O)=O)C[C@H]1C -9.59% [at 8 µM], CNC[C@@H]1Oc2cc(-c3cccnc3)ccc2S(=O)(=O)N([C@H](C)CO)C[C@H]1C 14.8%, C[C@H]1CN([C@@H](C)CO)C(=O)c2ccccc2-c2ccccc2CO[C@H]1CN(C)S(=O)(=O)c1ccsc1 -19.4%, Cc1ccc(-c2ccc3c(c2)O[C@H](CN(C)Cc2cccnc2)[C@H](C)CN([C@H](C)CO)S3(=O)=O)cc1 17.6%, CCCNC(=O)Nc1ccc2c(c1)C(=O)N(C)C[C@H](OC)[C@@H](C)CN(C)[C@@H](C)CO2 4.84% [at 8 µM], COCCNC(=O)C[C@@H]1CC[C@H]2[C@@H](COc3ccc(NS(=O)(=O)c4ccc(Cl)cc4)cc3C(=O)N2C)O1 14.3%, CC(C)Cc1ccc(CN2CC[C@@H](NS(=O)(=O)c3ccccc3)C2)cc1 -12% [at 0.5 µM], CCCNC(=O)Nc1ccc2c(c1)C(=O)N(C)C[C@H](OC)[C@@H](C)CN(C(C)=O)[C@H](C)CO2 -7.56% [at 1.95 µM], CO[C@H]1CN(C)C(=O)c2ccc(NS(=O)(=O)c3ccc(C)cc3)cc2OC[C@H](C)N(C(=O)NC(C)C)C[C@H]1C -11.4% [at 1.95 µM], C/C=C/c1ccc2c(c1)O[C@H](CN(C)C(=O)c1ccc(F)cc1)[C@H](C)CN([C@@H](C)CO)S2(=O)=O 18.5%, CO[C@H]1CN(C)C(=O)c2cc(NC(C)=O)ccc2OC[C@@H](C)N(Cc2nccs2)C[C@H]1C -12.5% [at 8 µM], CO[C@@H]1CN(C)C(=O)c2cc(NC(C)=O)ccc2OC[C@H](C)N(CC2CCCCC2)C[C@@H]1C 16.5%, CC(=O)N[C@@H]1CC[C@H](CCNC(=O)Nc2ccc(C(F)(F)F)cc2)O[C@@H]1CO 16.8% [at 8 µM], CC(=O)N[C@H]1CC[C@@H](CCNC(=O)Nc2ccc(C(F)(F)F)cc2)O[C@H]1CO 10.2% [at 7.5 µM]
